# Screening data from PubChem BioAssay.
# DT40 TDP1 CPT = growth inhibition of DT40 Tdp1-/-;hTDP1 cells with camptothecin (screen for TDP1 inhibitors) | AID 686979 | 12% of 420,000 active | chicken DT40 Tdp1-/-;hTDP1 cells + 20 nM CPT, ATP luminescence, 48 h | Potency, µM (titrated, usually from 46.2 µM), for the others: top-dose activity change, negative = growth inhibition, actives largely listed as inhibitors; also: potency is read from the fitted curve at half-maximal effect; % is scaled to controls: 0 for no effect and ±100 for the full control effect; nearly all actives have a fitted effect of over 55% in size
#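 Cell growth measured by CellTiter-Glo luminescence after a minimum 48 h, 37 C compound exposure with 20 nM CPT in Tdp1-knockout DT40 cells stably expressing hTDP1, seeded 400/well; qHTS titration format.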
# MCF10A rerep = DNA re-replication induction in MCF 10a cells; 2.9% of 350,000 active; Potency, µM (doses to about 46.1 µM), without a hit: at the top dose activity, positive = re-replication, hits mostly activators; MCF 10A DNA re-replication, Hoechst nuclear intensity, 48 h; also: potency is read from the fitted curve at half-maximal effect; % of control where 0% means no effect; nearly all actives have a fitted effect of over 50% in size
# SW480 rereplic = DNA re-replication induction in SW480 cells; SW480 DNA re-replication, Hoechst DNA content imaging, 48 h; Potency, µM (doses to about 46.1 µM), for inactives: at the top dose re-replication activation, actives largely listed as activators; 1.8% of 340,000 active; also: potency is read from the fitted curve at half-maximal effect; % of control where 0% means no effect; nearly all actives have a fitted effect of over 55% in size
#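 Treated cells incubate 48 hr (37 C, 5% CO2), are stained 40 min with Hoechst, and nuclear fluorescence is enumerated; a rise in nuclei with high DNA signal marks re-replication.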
# Chronic BCR inh = chronic active BCR signaling inhibition; ABC-DLBCL IkBa-CBG/CBR reporter, luminescence ratio, 4 h; Potency, µM (doses to about 46.1 µM), for inactives: at the top dose activity change, negative = inhibition, usual class: inhibitors; 0.05% of 340,000 active; AID 493014; active = well fitted inhibition curve with a large enough effect in the signal ratio, with a control signal flat, not every such curve was filed as active; inconclusive = small, poorly fitted or top-dose-only effect, or effect the other way, or a change in a side signal; the % refers to the signal ratio;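 also: potency is read from the fitted curve at half-maximal effect; plate controls were basal doxycycline-induced cells for no effect and cells given 10 µM MG132 for full effect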
#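 TMD8 ABC-DLBCL cells carrying doxycycline-inducible green luciferase fused to IkappaBalpha plus unfused red luciferase were exposed to compounds (up to 46 uM) for 4 hrs at 37C. Activity came from the overlap-corrected green/red luminescence ratio.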
# IL-1B inflam inh = inhibitors of inflammasome signaling (IL-1 beta secretion); AID 743279; activity change, % at 57.5 µM; THP-1 LPS/ATP IL-1B secretion, AlphaLISA, 16 h; hits give low values; 4.7% of 360,000 active; in the data active = activity change below about -50%; inconclusive = mostly about -30% to -49%; also: % is scaled to controls: 0 for no effect and ±100 for the full control effect
#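 Secreted IL-1B measured by AlphaLISA bead assay after 16 h compound exposure of THP-1 cells; compounds (final up to 57.5 uM) added 1 h before LPS (250 ng/mL) and ATP (1.25 mM) stimulation; lower signal means less secretion.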
# TDP1 cell noCPT = qHTS for Inhibitors of human tyrosyl-DNA phosphodiesterase 1 (TDP1): qHTS in cells in absence of CPT; DT40 Tdp1-/- hTDP1 cells, no CPT, ATP luminescence, 48 h; Potency, µM (series often up to 46.2 µM), without a hit: at the top dose activity change, negative = growth inhibition, hits mostly inhibitors; 15% of 420,000 active; also: potency is read from the fitted curve at half-maximal effect; % is scaled to controls: 0 for no effect and ±100 for the full control effect; nearly all actives have a fitted effect of over 55% in size
#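 Growth kinetics read by CellTiter-Glo luminescence after ≥48 hr at 37 °C. Cells: DT40 Tdp1-/- stably carrying human TDP1, 400 per well, compound exposure in the absence of CPT (DMSO vehicle).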
# The depositor's hits bear a star; ? = inconclusive; nt = not tested or not shown; ! = not active in a repeat; [ ] = remark or other dose. An excerpt weighted towards active compounds, which were near 19% of everything screened. Unless noted, calls follow the shape of the dose curve; as a rule, active = well fitted curve in the direction sought with a large enough effect; inconclusive = small, poorly fitted or top-dose-only effect, or another doubt; inactive = no such curve, though single readings can be large; an effect the other way counts as inactive or inconclusive.
SMILES,DT40 TDP1 CPT,MCF10A rerep,SW480 rereplic,Chronic BCR inh,IL-1B inflam inh,TDP1 cell noCPT
CC(=O)Nc1ccc(N2CCN(C(=O)c3cccs3)CC2)cc1,5.4%,1.5%,11.2%,0.2%,-15.8,6.1%
Nc1[nH]c(C(=O)c2ccccc2)c(-c2ccc(C(F)(F)F)cc2)c1C(=O)NCc1ccc(Cl)cc1Cl,?,nt,nt,nt,-6.6,?
COc1ccc(CCNC(=O)c2[nH]c(C)c(C(C)=O)c2C)cc1OC,-6.8%,0.1%,-9.4%,-13.8%,-12.8,-16.0%
CCc1ccc(Nc2n[n+](-c3ccccc3)c(-c3cc(OC)c(OC)cc3Br)s2)cc1,16.4µM*,-1.6%,-9.6%,?,-17.6,?
c1ccc(CCn2c3ccccc3c3nnc(SCc4ccc5nonc5c4)nc32)cc1,14.6µM*,?,?,5.5%,-3.8,16.4µM*
Clc1nc(-c2ccccn2)nc2scc(-c3ccccc3)c12,?,?,?,?,-60.0*,?
O=P1(NC2CCCC2)OCC2(CO1)COP(=O)(NC1CCCC1)OC2 (configuration not stated),4.3%,-4.3%,-1.3%,nt,-2.1,8.1%
COc1ccc(/C=C2\SC(=S)N(CC(=O)NCCO)C2=O)cc1,-24.1%,6.1%,-8.1%,?,6.6,-5.9%
Cc1ccc(-n2c(C)cc(C(=O)COc3c(CO)cc(F)cc3CO)c2C)cc1C,9.2µM*,?,5.0%,-5.3%,?,3.66µM*
CCc1ccc(Nc2ncnc3sc4c(c23)CCCC4)cc1,20.6µM*,nt,nt,nt,nt,18.4µM*
Cc1nc(N2CCC3(CC2)OCCO3)c2nnn(Cc3ccccc3F)c2n1,?,?,-3.3%,-16.4%,-59.6*,?
CC(Cn1nnc2ccccc21)C(=O)O (configuration not stated),12.2%,?,15.6%,7.2%,15.3,21.4%
Cc1cccn2c(=O)c(C(=O)NCc3cccc(F)c3)cnc12,-2.8%,nt,nt,1.9%,nt,?
CC(=O)c1ccc(NC(=O)Nc2ccc3snnc3c2)cc1,11.6µM*,nt,nt,nt,nt,20.6µM*
CC(C)(C)S(=O)N1Cc2cn(Cc3ccccc3)c(=O)cc2[C@H]1CCO (some centres not stated),-1.4%,16.7%,-3.4%,nt,6.2,-8.9%
Cc1ccc(S(=O)(=O)c2c(C)cc(C)nc2N2CCCCC2)cc1,23.1µM*,9.5%,1.6%,-1.0%,6.9,18.4µM*
O=C(N/N=C/c1ccco1)c1cc(-c2ccc(Cl)cc2)n[nH]1,10.1%,?,11.6%,9.6%,-16.2,-10.1%
COc1ccc(CN2C(=O)C(CC(C)C)Nc3ncnc(N4CCN(c5ccccc5)CC4)c32)cc1 (configuration not stated),18.4µM*,-6.2%,?,-2.4%,-61.7*!,?
CC1(C(=O)Nc2ccccc2F)CCN1C(=O)Cc1ccc(-c2ccccc2)cc1 (configuration not stated),?,nt,nt,nt,3.9,14.6µM*
Cn1c(=O)[nH]c(=O)c2c1nc(CN1CCOCC1)n2CCc1ccccc1,-14.2%,14.3%,1.4%,-0.1%,20.4,8.3%
Nc1c(NCCN2CCOCC2)c2ccccc2oc1=O,5.17µM*,3.6%,-4.1%,?,28.9,9.2µM*
Oc1ccccc1Nc1nc(NCC2CCCO2)c2ccccc2n1 (configuration not stated),16.4µM*,?,-0.1%,?,-109.3*,25.9µM*
O=C(COC(=O)/C=C/c1ccc(F)cc1)Nc1ccccc1-c1ccccc1,-2.9%,-1.5%,-4.1%,5.9%,8.0,-26.9%
COCCCNCC1C(Oc2ccc(Cl)cc2)C(=O)N1c1ccccc1C (configuration not stated),?,-1.8%,-4.6%,-10.4%,-75.9*,16.4µM*
COc1cc(OC)c(NC(=O)Nc2cccc(OCc3cc(=O)n4ccccc4n3)c2)cc1Cl,18.4µM*,nt,nt,nt,nt,13µM*
O=S1(=O)CCOC[C@H](CC2CCCCC2)N1Cc1ccccc1,?,-2.1%,-0.6%,1.9%,1.9,?
CO[C@@H]1CN(C)C(=O)c2cc(NC(=O)NC3CCCCC3)ccc2OC[C@@H](C)N(CCc2ccccc2)C[C@H]1C,23.1µM*,nt,nt,nt,-28.0,16.4µM*
